Measured values taken from PubChem BioAssay AID1159580 (chemical genetic matrix, 2015).
Screen size: about 5,500 compounds; about 2,000 (36%) were called active. Another 18% or so got no clear call; they are omitted. Rule as the data show it: active = normalized growth mostly below about 0.91 (no sharp cut-off); inconclusive = no clear call, values can overlap the other calls; inactive = mostly above about 0.92. The list shows a part of the results.

Experiment: chemical genetic growth profiling, strain panel (AID 1159580);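 also: tested at 20 µM; growth read once vehicle control cultures reached saturation at 30 °C; 1 = growth at the plate median or of vehicle wells; lower values mean less growth of the strain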
Details: growth OD
[1] = S. cerevisiae deletion strains, locus YDL101C, strain DUN1, active compounds read low
[2] = S. cerevisiae deletion strains, locus YHR030C, strain SLT2, active compounds read low
[3] = S. cerevisiae deletion strains, locus YAL013W, strain DEP1, active compounds read low
[4] = S. cerevisiae deletion strains, locus YBR229C, strain ROT2, active compounds read low
[5] = S. cerevisiae deletion strains, locus YCL061C, strain MRC1, active compounds read low
[6] = S. cerevisiae deletion strains, locus YDL134C, strain PPH21, active compounds read low
[7] = S. cerevisiae deletion strains, locus YDR150W, strain NUM1, active compounds read low
[8] = S. cerevisiae deletion strains, locus YEL061C, strain CIN8, active compounds read low
[9] = S. cerevisiae deletion strains, locus YGR078C, strain PAC10, active compounds read low
[10] = S. cerevisiae deletion strains, locus YHR087W, strain rtc3, active compounds read low
[11] = S. cerevisiae deletion strains, locus YJR043C, strain POL32, active compounds read low
[12] = S. cerevisiae deletion strains, locus YJR075W, strain HOC1, active compounds read low
[13] = S. cerevisiae deletion strains, locus YKL190W, strain CNB1, active compounds read low
[14] = S. cerevisiae deletion strains, locus YLR039C, strain RIC1, active compounds read low
[15] = S. cerevisiae deletion strains, locus YLR058C, strain SHM2 (second series), active compounds read low
[16] = S. cerevisiae deletion strains, locus YLR085C, strain ARP6, active compounds read low
[17] = S. cerevisiae deletion strains, locus YLR262C, strain YPT6, active compounds read low
[18] = S. cerevisiae deletion strains, locus YML094W, strain GIM5, active compounds read low
[19] = S. cerevisiae deletion strains, locus YMR219W, strain ESC1, active compounds read low
[20] = S. cerevisiae deletion strains, locus YMR263W, strain SAP30, active compounds read low
[21] = S. cerevisiae deletion strains, locus YMR307W, strain GAS1, active compounds read low
[22] = S. cerevisiae deletion strains, locus YNL153C, strain GIM3, active compounds read low
[23] = S. cerevisiae deletion strains, locus YNL298W, strain CLA4 (second series), active compounds read low
[24] = S. cerevisiae deletion strains, locus YNL322C, strain KRE1, active compounds read low
[25] = S. cerevisiae deletion strains, locus YNR030W, strain Alg12, active compounds read low
[26] = S. cerevisiae deletion strains, locus YPL055C, strain LGE1, active compounds read low
[27] = S. cerevisiae deletion strains, locus YPL241C, strain CIN2, active compounds read low
[28] = S. cerevisiae deletion strains, locus YPR135W, strain CTF4, active compounds read low

Measured: normalized growth

Cc1c(Cl)cccc1N=C1SCC(=O)N1Cc1ccco1
active: [2] 0.758 | S. cerevisiae deletion strains, locus YLR113W, strain HOG1, active compounds read low 0.809 | S. cerevisiae deletion strains, locus YPL256C, strain CLN2, active compounds read low 0.791
inactive: S. cerevisiae deletion strains, locus YAR019C, strain CDC15, active compounds read low 0.981 | S. cerevisiae deletion strains, locus YBL105C, strain PKC1, active compounds read low 0.973 | S. cerevisiae deletion strains, locus YBR135W, strain CKS1, active compounds read low 0.972 | S. cerevisiae deletion strains, locus YBR136W, strain MEC1, active compounds read low 0.981 | S. cerevisiae deletion strains, locus YBR160W, strain CDC28, active compounds read low 0.971 | S. cerevisiae deletion strains, locus YDL017W, strain CDC7, active compounds read low 0.974 | S. cerevisiae deletion strains, locus YDL028C, strain MPS1, active compounds read low 0.977 | [1] 0.979 | S. cerevisiae deletion strains, locus YDL108W, strain KIN28, active compounds read low 0.972 | S. cerevisiae deletion strains, locus YDL132W, strain cdc53, active compounds read low 0.978 | S. cerevisiae deletion strains, locus YDL214C, strain PRR2, active compounds read low 0.905 | S. cerevisiae deletion strains, locus YDR052C, strain DBF4, active compounds read low 0.986 | S. cerevisiae deletion strains, locus YDR054C, strain cdc34, active compounds read low 0.96 | S. cerevisiae deletion strains, locus YDR226W, strain ADK1, active compounds read low 0.98 | S. cerevisiae deletion strains, locus YDR477W, strain SNF1, active compounds read low 0.918 | S. cerevisiae deletion strains, locus YER123W, strain YCK3, active compounds read low 0.884 | S. cerevisiae deletion strains, locus YER133W, strain GLC7, active compounds read low 0.915 | S. cerevisiae deletion strains, locus YFL009W, strain cdc4, active compounds read low 0.969 | S. cerevisiae deletion strains, locus YFL029C, strain CAK1, active compounds read low 0.971 | S. cerevisiae deletion strains, locus YFR003C, strain YPI1, active compounds read low 0.969 | S. cerevisiae deletion strains, locus YFR019W, strain FAB1, active compounds read low 0.918 | S. cerevisiae deletion strains, locus YFR028C, strain CDC14, active compounds read low 0.964 | S. cerevisiae deletion strains, locus YGR040W, strain KSS1, active compounds read low 0.912 | S. cerevisiae deletion strains, locus YGR052W, strain FMP48, active compounds read low 1 | S. cerevisiae deletion strains, locus YGR092W, strain DBF2, active compounds read low 0.943 | S. cerevisiae deletion strains, locus YHR079C, strain IRE1, active compounds read low 0.888 | S. cerevisiae deletion strains, locus YHR082C, strain KSP1, active compounds read low 0.942 | S. cerevisiae deletion strains, locus YHR205W, strain SCH9, active compounds read low 0.896 | S. cerevisiae deletion strains, locus YIL147C, strain SLN1, active compounds read low 0.975 | S. cerevisiae deletion strains, locus YJL095W, strain BCK1, active compounds read low 0.823 | S. cerevisiae deletion strains, locus YJL128C, strain PBS2, active compounds read low 0.951 | S. cerevisiae deletion strains, locus YJL157C, strain FAR1, active compounds read low 0.936 | S. cerevisiae deletion strains, locus YJR016C, strain ILV3, active compounds read low 0.969 | S. cerevisiae deletion strains, locus YJR066W, strain TOR1 (second series), active compounds read low 0.903 | S. cerevisiae deletion strains, locus YJR066W, strain TOR1, active compounds read low 0.893 | S. cerevisiae deletion strains, locus YKL048C, strain ELM1, active compounds read low 0.975 | S. cerevisiae deletion strains, locus YKL067W, strain YNK1, active compounds read low 0.903 | S. cerevisiae deletion strains, locus YKL101W, strain HSL1, active compounds read low 0.923 | S. cerevisiae deletion strains, locus YKL193C, strain SDS22, active compounds read low 0.966 | S. cerevisiae deletion strains, locus YKL203C, strain TOR2, active compounds read low 0.954 | S. cerevisiae deletion strains, locus YLR133W, strain CKI1, active compounds read low 0.918 | S. cerevisiae deletion strains, locus YLR403W, strain SFP1, active compounds read low 0.918 | S. cerevisiae deletion strains, locus YML070W, strain DAK1, active compounds read low 0.892 | S. cerevisiae deletion strains, locus YMR001C, strain CDC5, active compounds read low 0.973 | S. cerevisiae deletion strains, locus YMR205C, strain PFK2 (second series), active compounds read low 0.919 | S. cerevisiae deletion strains, locus YMR277W, strain FCP1, active compounds read low 0.969 | S. cerevisiae deletion strains, locus YNL006W, strain LST8, active compounds read low 0.974 | S. cerevisiae deletion strains, locus YNL020C, strain ARK1, active compounds read low 0.914 | S. cerevisiae deletion strains, locus YNL161W, strain CBK1, active compounds read low 0.978 | S. cerevisiae deletion strains, locus YNL183C, strain NPR1, active compounds read low 0.849 | S. cerevisiae deletion strains, locus YNL207W, strain RIO2, active compounds read low 0.974 | S. cerevisiae deletion strains, locus YNL222W, strain SSU72, active compounds read low 0.969 | S. cerevisiae deletion strains, locus YNL307C, strain MCK1 (second series), active compounds read low 0.892 | S. cerevisiae deletion strains, locus YOL078W, strain AVO1, active compounds read low 0.978 | S. cerevisiae deletion strains, locus YOL136C, strain PFK27, active compounds read low 0.889 | S. cerevisiae deletion strains, locus YOR061W, strain CKA2, active compounds read low 0.925 | S. cerevisiae deletion strains, locus YOR119C, strain RIO1, active compounds read low 0.998 | S. cerevisiae deletion strains, locus YOR231W, strain MKK1, active compounds read low 0.885 | S. cerevisiae deletion strains, locus YOR329C, strain SCD5, active compounds read low 0.976 | S. cerevisiae deletion strains, locus YPL031C, strain PHO85, active compounds read low 0.897 | S. cerevisiae deletion strains, locus YPL153C, strain RAD53, active compounds read low 0.916 | S. cerevisiae deletion strains, locus YPL204W, strain HRR25, active compounds read low 0.89 | S. cerevisiae deletion strains, locus YPL209C, strain IPL1, active compounds read low 0.976 | S. cerevisiae deletion strains, locus YPR025C, strain CCL1, active compounds read low 0.975 | S. cerevisiae deletion strains, locus YPR106W, strain ISR1, active compounds read low 0.963 | S. cerevisiae deletion strains, locus YPR111W, strain DBF20, active compounds read low 0.954 | S. cerevisiae deletion strains, strain NNK1, active compounds read low 0.951 | S. cerevisiae deletion strains, strain TSCII, active compounds read low 0.976

O=C(CSc1nnc(-c2ccco2)n1-c1ccc2c(c1)OCCO2)c1cccc(F)c1
inactive: [3] 0.983 | [4] 1 | [5] 0.997 | [1] 0.987 | [6] 1 | [7] 1.01 | [8] 0.984 | [9] 0.988 | S. cerevisiae deletion strains, locus YGR229C, strain SMI1, active compounds read low 1 | [2] 0.961 | [10] 1 | S. cerevisiae deletion strains, locus YJL187C, strain SWE1, active compounds read low 1.01 | [11] 0.997 | [12] 1.01 | [13] 1 | [14] 0.916 | [15] 1.01 | [16] 0.978 | [17] 0.954 | [18] 0.983 | [19] 0.988 | [20] 0.909 | [21] 0.77 | [22] 0.988 | [23] 0.977 | [24] 0.989 | [25] 0.988 | [26] 0.968 | [27] 0.994 | [28] 0.854

S=c1[nH]nc(-c2ccco2)n1-c1ccc2c(c1)OCCO2
inactive: [3] 0.998 | [4] 0.985 | [5] 0.994 | [1] 0.989 | [6] 0.991 | [7] 1.02 | [8] 1.02 | [9] 0.979 | [2] 1.05 | [10] 0.983 | [11] 0.987 | [12] 0.985 | [13] 0.989 | [14] 0.972 | [15] 0.98 | [16] 0.994 | [17] 0.991 | [18] 1 | [19] 0.991 | [20] 1.02 | [21] 1.05 | [22] 0.993 | [23] 1.01 | [24] 0.988 | [25] 1.01 | S. cerevisiae deletion strains, locus YOL006C, strain TOP1, active compounds read low 0.978 | [26] 0.971 | [27] 1 | [28] 1.06 | S. cerevisiae strains, strain wild type, active compounds read low 0.979
